This note sets out measurements from PubChem BioAssay (Tox21).

Values joined by “and” are separate entries in the source; they are usually repeats but may differ in a detail not shown here. Equal values may be shown once. Results filed as inconclusive are left out. A structure can be active in one record and inactive in another. Active and inactive are the calls of the source. Unless noted, calls come from the whole dose curve; as a rule, active = well fitted curve in the direction sought with a large enough effect in the repeat runs; inconclusive = weak or mixed curves; inactive = no such curve, though single readings can be large; an effect the other way counts as inactive or inconclusive.

Assay [1] addresses Acetylcholinesterase (Homo sapiens) (UniProt P22303). Nature of the assay: Acetylcholinesterase (AChE) small molecule antagonists: colormetric cell-based qHTS assay (AID 1347395; calls by dose curve; note: nearly all actives have a fitted effect of over 30% in size; note: potency is the fitted concentration of half-maximal effect). Put shortly: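 Homogeneous whole-cell format. SH-SY5Y cells seeded overnight, dosed with compound (30 min, 37 C, 5% CO2), then given DTNB/acetylthiocholine cocktail for 90 min at 37 C; colorimetric signal.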
(qHTS replaces the single test concentration by a dilution series.)

Assay [2] shares this target. Nature of the assay: Acetylcholinesterase (AChE) small molecule antagonists: enzyme-based qHTS assay (AID 1347397; calls by dose curve; note: nearly all actives have a fitted effect of over 55% in size). To be noted: Potency: AChE enzyme activity inhibition. Put shortly:
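Colorimetric DTNB read-out of thiocholine released from acetylthiocholine by recombinant human AChE (50 mU/mL as dispensed). Compounds were preincubated 30 min at RT before substrate/DTNB addition, with a 10 min RT reaction.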

Assay [3] has the same target. The experiment in a line: Acetylcholinesterase (AChE) small molecule antagonists: fluorescence cell-based qHTS assay (AID 1347398; calls by dose curve; note: nearly all actives have a fitted effect of over 50% in size). The note with it: Potency: AChE activity. Put shortly:
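SH-SY5Y, 2,000 cells/well, attached overnight; cmpd 30 min 37 C; acetylthiocholine/Thiolite Green cocktail 40 min RT; fluorescence Ex/Em 490/520 nm.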

For assay [4] the target is unchanged. The experiment in a line: Acetylcholinesterase (AChE) small molecule antagonists: enzyme-based qHTS assay with human liver microsomes (AID 1347399; calls by dose curve; note: nearly all actives have a fitted effect of over 60% in size). To be noted: Potency: qHTS inhibition. Put shortly: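 Recombinant human AChE (50 mU/mL in the enzyme mix) and human liver microsomes (0.25 mg/mL final) were preincubated with compound and NADPH (0.25 mg/mL final) for 30 min at 37 C. Acetylthiocholine/DTNB was then added; thiocholine was read colorimetrically after 10 min at room temperature.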

Assay [5] has as its target Cytochrome P450 2D6 (Homo sapiens) (UniProt P10635). Nature of the assay: Cytochrome P450 Family 2 Subfamily D Member 6 (CYP2D6) small molecule antagonists: luciferase reporter qHTS assay (AID 1671196). Note: nearly all actives have a fitted effect of over 50% in size. Note: potency is the fitted concentration of half-maximal effect. Put shortly:
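CYP2D6 activity was followed as luminescence from its luciferin product after a 1 h NADPH-driven reaction at room temperature. Enzyme-substrate mix and compound were pre-incubated for 10 min, and the signal was read 20 min after adding detection reagent.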
Background: Reporter assays use an easily measured gene product as a stand-in for the process of interest.

The target of assay [6] is Cytochrome P450 2C19 (Homo sapiens) (UniProt P33261). The experiment in a line: Cytochrome P450 Family 2 Subfamily C Member 19 (CYP2C19) small molecule antagonists: luciferase reporter qHTS assay (AID 1671197). Note: nearly all actives have a fitted effect of over 65% in size. Note: potency is the fitted concentration of half-maximal effect. The procedure, abridged:
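Compounds were tested on CYP2C19 activity via proluciferin conversion to luciferin. The 37C, 1 h reaction followed NADPH addition; detection reagent stopped it.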

Assay [7] addresses Cytochrome P450 2C9 (Homo sapiens) (UniProt P11712). The experiment in a line: Cytochrome P450 Family 2 Subfamily C Member 9 (CYP2C9) small molecule antagonists: luciferase reporter qHTS assay (AID 1671198). Note: nearly all actives have a fitted effect of over 50% in size. Note: potency is the fitted concentration of half-maximal effect. The procedure, abridged: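 P450-Glo proluciferin substrate with CYP2C9 enzyme; 10 min RT preincubation, then NADPH regeneration 1 h at 37C; luciferin detection reagent 20 min RT, luminescence in relative luminescence units.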

In assay [8] the target is Cytochrome P450 1A2 (Homo sapiens) (UniProt P05177). Nature of the assay: Cytochrome P450 Family 1 Subfamily A Member 2 (CYP1A2) small molecule antagonists: luciferase reporter qHTS assay (AID 1671199). Note: nearly all actives have a fitted effect of over 50% in size. Note: potency is the fitted concentration of half-maximal effect. Put shortly: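 Luminescence from luciferin formed by CYP1A2 from a proluciferin substrate, read 20 min after detection reagent. Compound was pre-incubated 10 min with enzyme-substrate, and reaction started with NADPH regeneration solution for 1 h at room temperature; furafylline control.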
Cytochrome P450 1A2 (Homo sapiens), sequence (P05177 whole entry, looked up): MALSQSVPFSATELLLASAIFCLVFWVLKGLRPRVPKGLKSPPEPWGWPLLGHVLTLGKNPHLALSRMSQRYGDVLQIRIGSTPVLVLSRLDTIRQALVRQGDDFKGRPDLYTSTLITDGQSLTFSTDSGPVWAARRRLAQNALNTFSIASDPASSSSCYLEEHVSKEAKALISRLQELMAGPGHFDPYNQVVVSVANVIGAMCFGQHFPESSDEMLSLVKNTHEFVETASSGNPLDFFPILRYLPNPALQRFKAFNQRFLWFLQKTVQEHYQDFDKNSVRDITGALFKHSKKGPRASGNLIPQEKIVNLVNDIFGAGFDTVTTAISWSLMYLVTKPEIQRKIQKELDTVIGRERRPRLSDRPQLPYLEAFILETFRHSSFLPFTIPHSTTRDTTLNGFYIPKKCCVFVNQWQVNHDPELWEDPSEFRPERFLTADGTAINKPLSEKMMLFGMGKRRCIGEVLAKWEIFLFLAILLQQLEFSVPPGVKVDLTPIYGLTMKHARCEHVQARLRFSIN

Assay [9] deals with Voltage-gated inwardly rectifying potassium channel KCNH2 (Homo sapiens) (UniProt Q12809). The experiment in a line: Human Ether-a-go-go-Related Gene (hERG) channel small molecule antagonists: fluorescence cell-based qHTS assay (AID 1671200). Put shortly:
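Thallium served as the potassium surrogate; its influx into dye-loaded U2OS cells carrying the channel was measured by fluorescence over 2 min.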

In assay [10] the target is Cytochrome P450 3A4 (Homo sapiens) (UniProt P08684). Nature of the assay: Cytochrome P450 Family 3 Subfamily A Member 4 (CYP3A4) small molecule antagonists: luciferase reporter qHTS assay (AID 1671201). Note: nearly all actives have a fitted effect of over 50% in size. Note: potency is the fitted concentration of half-maximal effect. Put shortly:
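Relative luminescence units after 20 min with luciferin detection reagent served as read-out. Beforehand, CYP3A4 turned over a proluciferin substrate for 1 h at room temperature with NADPH regeneration, following 10 min compound preincubation.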

Cytochrome P450 2C19 (Homo sapiens), sequence (P33261 whole entry, looked up): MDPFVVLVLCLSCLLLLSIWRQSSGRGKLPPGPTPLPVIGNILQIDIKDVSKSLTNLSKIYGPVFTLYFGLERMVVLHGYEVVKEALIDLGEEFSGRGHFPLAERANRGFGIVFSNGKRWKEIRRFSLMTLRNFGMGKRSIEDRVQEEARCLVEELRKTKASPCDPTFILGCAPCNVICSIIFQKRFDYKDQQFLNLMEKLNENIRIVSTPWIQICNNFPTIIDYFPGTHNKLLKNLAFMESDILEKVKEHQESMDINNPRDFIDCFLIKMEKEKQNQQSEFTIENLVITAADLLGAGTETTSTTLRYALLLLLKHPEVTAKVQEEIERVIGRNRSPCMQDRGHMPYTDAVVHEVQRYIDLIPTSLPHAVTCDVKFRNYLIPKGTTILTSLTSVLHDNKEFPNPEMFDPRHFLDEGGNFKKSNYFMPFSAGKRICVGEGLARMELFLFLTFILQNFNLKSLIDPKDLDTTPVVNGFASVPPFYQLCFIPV
Cytochrome P450 2C9 (Homo sapiens), sequence (P11712 whole entry, looked up): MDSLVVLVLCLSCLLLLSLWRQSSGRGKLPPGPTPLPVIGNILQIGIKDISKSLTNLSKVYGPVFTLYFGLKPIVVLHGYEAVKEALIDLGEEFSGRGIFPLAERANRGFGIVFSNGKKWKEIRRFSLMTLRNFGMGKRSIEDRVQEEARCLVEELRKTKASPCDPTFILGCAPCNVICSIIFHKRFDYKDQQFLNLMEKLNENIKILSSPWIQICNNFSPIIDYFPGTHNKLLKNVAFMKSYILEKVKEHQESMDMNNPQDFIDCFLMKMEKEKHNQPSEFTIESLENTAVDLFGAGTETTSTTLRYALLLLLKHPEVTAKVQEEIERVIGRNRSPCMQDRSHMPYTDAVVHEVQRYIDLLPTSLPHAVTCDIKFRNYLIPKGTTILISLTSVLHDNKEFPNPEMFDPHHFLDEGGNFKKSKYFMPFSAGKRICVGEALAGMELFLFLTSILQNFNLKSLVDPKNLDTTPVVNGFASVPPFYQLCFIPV
Voltage-gated inwardly rectifying potassium channel KCNH2 (Homo sapiens), sequence (Q12809 whole entry, looked up): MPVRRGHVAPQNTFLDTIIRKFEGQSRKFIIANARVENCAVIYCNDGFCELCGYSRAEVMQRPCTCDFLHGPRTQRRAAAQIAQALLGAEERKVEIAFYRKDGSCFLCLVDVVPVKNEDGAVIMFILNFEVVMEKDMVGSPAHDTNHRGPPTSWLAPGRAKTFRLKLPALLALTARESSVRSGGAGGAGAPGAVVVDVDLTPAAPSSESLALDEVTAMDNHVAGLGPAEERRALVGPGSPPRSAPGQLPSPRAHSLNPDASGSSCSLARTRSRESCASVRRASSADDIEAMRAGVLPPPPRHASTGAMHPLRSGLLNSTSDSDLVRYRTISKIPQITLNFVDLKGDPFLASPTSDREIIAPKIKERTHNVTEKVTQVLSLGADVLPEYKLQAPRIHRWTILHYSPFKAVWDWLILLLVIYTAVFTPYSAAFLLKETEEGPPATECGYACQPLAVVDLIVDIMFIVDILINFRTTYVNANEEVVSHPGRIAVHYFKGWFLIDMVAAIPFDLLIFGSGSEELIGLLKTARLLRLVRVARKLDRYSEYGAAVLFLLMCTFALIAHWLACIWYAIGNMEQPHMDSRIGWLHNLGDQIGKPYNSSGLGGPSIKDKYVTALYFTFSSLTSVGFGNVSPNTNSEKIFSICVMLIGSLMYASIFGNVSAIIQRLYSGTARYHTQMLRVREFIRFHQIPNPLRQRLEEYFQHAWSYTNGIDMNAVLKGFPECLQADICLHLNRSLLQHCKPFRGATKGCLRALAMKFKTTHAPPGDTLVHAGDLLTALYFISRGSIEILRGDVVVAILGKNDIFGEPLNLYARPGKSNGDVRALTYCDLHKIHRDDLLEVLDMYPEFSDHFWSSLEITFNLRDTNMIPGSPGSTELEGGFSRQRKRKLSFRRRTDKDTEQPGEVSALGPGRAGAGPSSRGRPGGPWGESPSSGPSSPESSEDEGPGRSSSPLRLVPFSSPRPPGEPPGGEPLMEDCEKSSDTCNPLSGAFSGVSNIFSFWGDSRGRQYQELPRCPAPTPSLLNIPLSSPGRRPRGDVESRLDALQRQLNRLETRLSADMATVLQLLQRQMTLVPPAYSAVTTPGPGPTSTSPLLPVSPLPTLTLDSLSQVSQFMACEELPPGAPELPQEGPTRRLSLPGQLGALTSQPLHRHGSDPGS
Acetylcholinesterase (Homo sapiens), sequence (P22303 whole entry, looked up): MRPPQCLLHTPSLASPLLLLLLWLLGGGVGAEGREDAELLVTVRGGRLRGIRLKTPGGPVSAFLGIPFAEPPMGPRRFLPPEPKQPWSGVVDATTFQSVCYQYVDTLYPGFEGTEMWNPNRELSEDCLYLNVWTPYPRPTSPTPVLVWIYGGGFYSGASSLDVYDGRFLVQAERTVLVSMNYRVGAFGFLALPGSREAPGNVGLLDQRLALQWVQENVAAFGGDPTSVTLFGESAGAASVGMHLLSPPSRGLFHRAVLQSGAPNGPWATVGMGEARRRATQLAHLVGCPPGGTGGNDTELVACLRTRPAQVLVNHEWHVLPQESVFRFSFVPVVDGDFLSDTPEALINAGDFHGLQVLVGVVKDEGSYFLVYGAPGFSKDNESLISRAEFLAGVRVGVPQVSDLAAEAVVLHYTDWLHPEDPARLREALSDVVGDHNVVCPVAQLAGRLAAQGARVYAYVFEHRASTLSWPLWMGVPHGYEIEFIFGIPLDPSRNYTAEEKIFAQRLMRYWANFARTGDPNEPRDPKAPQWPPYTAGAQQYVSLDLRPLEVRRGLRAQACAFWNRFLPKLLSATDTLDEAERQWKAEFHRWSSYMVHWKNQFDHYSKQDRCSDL
Cytochrome P450 2D6 (Homo sapiens), sequence (P10635 whole entry, looked up): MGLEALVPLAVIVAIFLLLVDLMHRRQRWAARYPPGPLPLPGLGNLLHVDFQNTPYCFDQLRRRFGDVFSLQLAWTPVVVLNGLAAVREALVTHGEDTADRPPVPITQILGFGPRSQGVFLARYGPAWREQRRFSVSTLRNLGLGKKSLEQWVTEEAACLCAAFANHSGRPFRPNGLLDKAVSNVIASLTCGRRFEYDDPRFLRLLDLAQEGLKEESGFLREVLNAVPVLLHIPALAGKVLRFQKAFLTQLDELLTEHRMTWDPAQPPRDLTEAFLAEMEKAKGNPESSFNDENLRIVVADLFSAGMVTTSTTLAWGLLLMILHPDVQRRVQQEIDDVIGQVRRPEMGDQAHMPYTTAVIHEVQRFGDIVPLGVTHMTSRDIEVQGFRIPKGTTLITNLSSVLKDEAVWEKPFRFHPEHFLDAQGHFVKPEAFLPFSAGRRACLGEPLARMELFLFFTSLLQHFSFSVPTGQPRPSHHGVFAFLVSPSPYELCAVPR
Cytochrome P450 3A4 (Homo sapiens), sequence (P08684 whole entry, looked up): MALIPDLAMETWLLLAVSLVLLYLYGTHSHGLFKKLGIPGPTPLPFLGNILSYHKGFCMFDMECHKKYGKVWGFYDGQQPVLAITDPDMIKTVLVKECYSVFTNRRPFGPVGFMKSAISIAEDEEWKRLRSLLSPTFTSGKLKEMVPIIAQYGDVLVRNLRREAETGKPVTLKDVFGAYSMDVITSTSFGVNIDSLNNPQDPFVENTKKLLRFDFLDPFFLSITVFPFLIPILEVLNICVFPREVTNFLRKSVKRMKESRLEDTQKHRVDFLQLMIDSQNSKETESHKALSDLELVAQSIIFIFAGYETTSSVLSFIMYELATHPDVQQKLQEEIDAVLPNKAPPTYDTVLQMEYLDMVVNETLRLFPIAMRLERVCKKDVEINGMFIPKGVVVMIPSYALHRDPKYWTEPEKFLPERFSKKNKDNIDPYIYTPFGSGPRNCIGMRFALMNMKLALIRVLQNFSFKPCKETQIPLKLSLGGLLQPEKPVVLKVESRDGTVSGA

With `Brc1ccc(Oc2cc(Br)c(Br)cc2Br)c(Br)c1`, the Potency entry in [1], in assay [2], in assay [3], in assay [4], in assay [9] and in assay [10] was “inactive” each time. The Potency in [5] is 35.6 µM (active) and inactive; in [6], 1.78 µM (active) and 1.27 µM (active); in assay [7], 31.7 µM (active) and 18 µM (active); in assay [8], 31.7 µM (active) and 32 µM (active).

`c1ccc(N=Nc2ccccc2)cc1`: the Potency result in assay [1], in [2], in assay [3], in [4], in assay [6] and in assay [7] was “inactive” in each case. The Potency result in assay [9] and in assay [10] was “inactive” in each case. The Potency in assay [5] was 14.4 µM (active) and inactive; in assay [8], 25.7 µM (active) and 10 µM (active).

As to `N#Cc1cc(Br)c(O)c(Br)c1`, the Potency entry in [1], in assay [2], in assay [3], in [4], in assay [5] and in assay [6] was “inactive” throughout. In addition, the Potency result in [8], in assay [9] and in [10] was “inactive” throughout. Also, the Potency in assay [7] is 20 µM (active) and 15.3 µM (active).

As for `CCOCN(C(=O)CCl)c1c(C)cccc1CC`, the Potency in assay [1] was 33.6 µM (active) and inactive; in [6] it was 9.47 µM (active) and 15.9 µM (active); in [7] it was 30 µM (active) and 39.9 µM (active); in [8] it was 33.6 µM (active) and inactive. Also, the Potency entry in [2], in assay [3], in assay [4], in assay [5], in assay [9] and in assay [10] was “inactive” each time.

As for `CN(C)c1ccc(C(=O)c2ccc(N(C)C)cc2)cc1`, the Potency entry in assay [1], in assay [2], in assay [3] and in assay [4] was “inactive” each time. Moreover, the Potency entry is “inactive and 35.6 µM (active)” in assay [5]; 8.85 µM (active) and 8.94 µM (active) in [6]; 31.7 µM (active) in [7]; 17.7 µM (active) and 14.2 µM (active) in [8].

With `C=CCc1ccc2c(c1)OCO2`, the Potency entry in [1], in [2], in assay [3], in [4], in assay [5] and in [6] was “inactive” throughout. Moreover, the Potency entry in assay [7], in [9] and in [10] was “inactive” each time. The Potency in [8] is 28.3 µM (active).

`C=CCN(CC=C)C(=O)C(Cl)Cl`: the Potency result in assay [1], in assay [2], in assay [3], in assay [4], in assay [5] and in assay [6] was “inactive” in each case. Further, the Potency entry in assay [7], in [8], in assay [9] and in assay [10] was “inactive” each time.

`O=C(Nc1ccc(Br)cc1)c1cc(Br)cc(Br)c1O`: the Potency entry in [1], in [2], in assay [3], in [4], in assay [6] and in [9] was “inactive” throughout. Further, the Potency in assay [5] is 79.6 µM (active) and inactive; in assay [7], 35.5 µM (active) and 17.8 µM (active) and 15.5 µM (active); in [8], 2.82 µM (active) and 35.6 µM (active) and 17.4 µM (active).

In the case of `COP(=S)(OC)Oc1cc(Cl)c(Cl)cc1Cl`, the Potency entry in assay [1], in assay [2], in assay [3], in assay [4], in [5] and in [9] was “inactive” each time. The Potency in [6] was 19.9 µM (active) and 7.76 µM (active); in assay [7] it was 9.95 µM (active) and 7.76 µM (active); in assay [8], 15.8 µM (active) and 11 µM (active).

Consider `O=P(O)(O)CCCl`, for which the Potency in assay [1] is 40.7 µM (active) and 39.8 µM (active). The Potency result in assay [2], in assay [3], in assay [4], in [5], in [6] and in assay [7] was “inactive” each time. Also, the Potency result in [8], in assay [9] and in [10] was “inactive” throughout.

Take `Nc1c(Cl)cc([N+](=O)[O-])cc1Cl`: the Potency result in [1], in assay [2], in assay [3], in assay [4], in assay [7] and in [9] was “inactive” each time. Also, the Potency result in assay [10] is “inactive”. The Potency in [5] was 35.8 µM (active) and inactive; in assay [6], 40.2 µM (active) and 56.4 µM (active); in [8], 1.79 µM (active) and 2.52 µM (active).

Take `CC(C)(OOC(C)(C)c1ccccc1)c1ccccc1`: the Potency entry in assay [1], in [2], in assay [3], in [4], in assay [8] and in assay [9] was “inactive” in each case. In assay [10], the Potency result is “inactive”. Further, the Potency in assay [5] is 35.1 µM (active) and inactive; in assay [6], 35.1 µM (active) and 6.33 µM (active); in assay [7], 31.3 µM (active) and 31.7 µM (active).

For the compound `NC(=S)Nc1ccccc1`, the Potency entry in [1], in assay [2], in assay [3], in [4] and in assay [9] was “inactive” in each case. For the same compound, the Potency in assay [5] is 9.09 µM (active) and 35.6 µM (active); in assay [6], 4.06 µM (active) and inactive; in assay [7], 25.6 µM (active) and inactive; in assay [8], 25.6 µM (active) and inactive; in assay [10] it was 5.73 µM (active) and inactive.

With `O=Cc1ccco1`, the Potency result in [1], in [2], in assay [3], in [4], in [5] and in [6] was “inactive” each time. The Potency result in assay [7], in assay [8], in assay [9] and in [10] was “inactive” throughout.

As for `CCCCC(CC)COC(=O)Cl` (stereo unspecified), the Potency result in assay [1], in [2], in assay [3], in [4], in assay [5] and in assay [6] was “inactive” each time. In addition, the Potency entry in assay [7], in assay [8], in [9] and in [10] was “inactive” in each case.

On to `CCC(C)c1cc([N+](=O)[O-])cc([N+](=O)[O-])c1O` (stereo unspecified), for which the Potency result in assay [1], in assay [2], in [3], in assay [4], in assay [5] and in [7] was “inactive” each time. The Potency result in assay [9] and in assay [10] was “inactive” throughout. Also, the Potency entry in assay [6] is “inactive and 79.6 µM (active)”; in [8] it was “inactive and 63.3 µM (active)”.

On to `Nc1ccc(-c2ccccc2)cc1`, for which the Potency result in [1], in assay [2], in assay [3], in assay [4] and in assay [9] was “inactive” throughout. Moreover, the Potency in [5] was 35.6 µM (active); in [6], 11.6 µM (active) and 11.2 µM (active); in assay [7] it was 13 µM (active) and 12.6 µM (active); in [8] it was 1.83 µM (active) and 6.33 µM (active); in assay [10] it was 6.5 µM (active) and 20 µM (active).
